Experimental data: PubChem BioAssay AID1851 (National Center for Advancing Translational Sciences (NCATS), 2009)
The campaign covered roughly 16,000 compounds. About 4,000 (25%) were called active. Inconclusive results (about 26%) are left out. Not all results are given here. A number with no mark means an inactive call. The call rests on the fitted dose curve; in most records, active means well fitted curve in the direction sought with a large enough effect; inconclusive means small, poorly fitted or top-dose-only effect, or effect the other way; inactive means no such curve, though single readings can be large or run the other way.

Target: Cytochrome P450 2C9 (Homo sapiens) (UniProt P11712)
Sequence (P11712 whole entry, looked up): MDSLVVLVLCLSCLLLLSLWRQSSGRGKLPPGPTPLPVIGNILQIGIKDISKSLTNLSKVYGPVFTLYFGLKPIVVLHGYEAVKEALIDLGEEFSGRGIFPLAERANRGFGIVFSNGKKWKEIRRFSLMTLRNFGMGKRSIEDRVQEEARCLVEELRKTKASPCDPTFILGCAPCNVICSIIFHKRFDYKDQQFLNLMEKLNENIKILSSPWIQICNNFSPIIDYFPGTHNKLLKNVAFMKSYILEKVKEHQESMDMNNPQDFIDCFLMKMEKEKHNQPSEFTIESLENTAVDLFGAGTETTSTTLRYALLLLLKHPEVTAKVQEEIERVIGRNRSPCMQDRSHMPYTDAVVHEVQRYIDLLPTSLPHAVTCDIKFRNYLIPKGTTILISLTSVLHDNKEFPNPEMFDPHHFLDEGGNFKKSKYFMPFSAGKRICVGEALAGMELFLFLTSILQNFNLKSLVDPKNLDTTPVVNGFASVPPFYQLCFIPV
Assay: Cytochrome panel assay with activity outcomes
Details: recombinant CYP, pro-luciferin dealkylation, luminescence, p450-cyp2c9; series mostly up to 57.1 µM; activity, negative = inhibition: at the top concentration
On the % scale 0 is the no-effect control and ±100 the full control effect.

Row | Structure (SMILES) | AC50 | activity, negative = inhibition
1 | Cc1cccc(OCCCC(=O)Nc2ccccc2C(F)(F)F)c1 |  | 47.3%
2 | Cc1cc(=O)oc2cc(O)c(CN(C)CC(=O)O)cc12 |  | -0.896% [at 11.4 µM]
3 | FC(F)(F)c1ccccc1-c1nc(NCCN2CCOCC2)c2ccccc2n1 |  | 12.6% [at 2.29 µM]
4 | CC(=O)[C@@H]1CC[C@@H]2[C@@H]3C[C@H](C)C4=CC(=O)CC[C@@]4(C)[C@H]3[C@H](O)C[C@]21C | 398 nM (active) | 
5 | CSCC[C@H](NC(=O)c1nn(C)c(=O)c2ccccc12)c1nc2ccccc2[nH]1 | 2000 nM (active) | 
6 | COc1ccc(C2C(C(=O)N3CCOCC3)CCC(=O)N2c2ccc(OC)cc2)cc1 (stereo unspecified) |  | -18.2%
7 | O=S1(=O)C=C(Oc2ccc3ccccc3c2)c2ccccc21 | 3980 nM (active) | 
8 | C/C(=N\NC(=O)c1cccc(F)c1)c1ccc(Br)s1 |  | 20.8%
9 | CCOC(=O)CCN1C(=O)[C@H]2[C@H]3[C@H](O)[C@H](O)C/C(=N/OC/C=C(\C)CCC=C(C)C)[C@@H]3CC[C@@H]2C1=O |  | 7.78% [at 11.4 µM]
10 | O=S(=O)(O)CCCc1cccc2ccccc12 |  | -3.26% [at 11.4 µM]
11 | CCOc1c2ccc(C(=O)NCCCCc3ccccc3)cc2nn1CC | 11200 nM (active) | 
12 | Cc1nc2c(c(-c3ccccc3)c1C#N)C(=O)c1ccccc1-2 | 447 nM (active) | 
13 | O=C(c1ccco1)N1CCC2(CCCN(c3ccccc3)C2)CC1 |  | 9.69%
14 | FC(F)(F)c1ccccc1-c1nc(NCc2cccnc2)c2ccccc2n1 |  | -20.3% [at 2.29 µM]
15 | CCN(CC)c1ccc(N2C(=O)/C(=C/c3cccnc3)SC2=S)cc1 |  | -19.1%
16 | COc1cccc(-c2cncnc2NCCc2cnc[nH]2)c1 | 251 nM (active) | 
17 | N#Cc1ccc(C2=NC(C(F)(F)F)(C(F)(F)F)c3c(n(Cc4ccco4)c(=O)[nH]c3=O)N2)cc1 | 398 nM (active) | 
18 | CCCNC(=O)N1N=C(c2ccc(N)cc2)c2cc3c(cc2[C@H]1C)OCO3 |  | -17%
19 | O=C(C=C1SCCS1)/C=C/c1ccco1 |  | 6.81%
20 | CNc1ccnc(-c2ccccc2OC)n1 |  | -17.5% [at 2.29 µM]
21 | O=C(N/N=C\c1cn(-c2ccccc2)nc1-c1ccccc1)c1ccc2c(c1)OCO2 | 3980 nM (active) | 
22 | CC1(C)CC2(CC(c3cccs3)c3cc(Cl)c(O)cc3O2)NC(=S)N1 (stereo unspecified) | 1000 nM (active) | 
23 | Cc1ccc(S(=O)(=O)NC(=O)Nc2ncn[nH]2)cc1 |  | 4.99% [at 11.4 µM]

Row | Structure (SMILES) | AC50 | activity, negative = inhibition
24 | CN1CCCC2(CCN(C(=O)c3cnccn3)CC2)C1 |  | 15.7%
25 | O=C(Nc1ccc2ncccc2c1)Nc1ccc2ncccc2c1 |  | 4.23% [at 11.4 µM]
26 | CCN1C(=O)[C@H]2[C@H]3[C@H](O)[C@H](O)C/C(=N/OC[C@@H](O)[C@H]4O[C@H]5OC(C)(C)O[C@H]5[C@@H]4O)[C@@H]3CC[C@@H]2C1=O |  | 11.9% [at 11.4 µM]
27 | FC(F)(F)c1cc(-c2ccco2)nc(NCc2cccs2)n1 | 3550 nM (active) | 
28 | COc1cc([C@H](O)C(=O)O)ccc1O |  | 13.8%
29 | Cc1ccnc(N)c1 |  | 28.1%
30 | c1csc(CNc2ncncc2-c2ccc3c(c2)OCO3)c1 | 316 nM (active) | 
31 | O=C(O)/C(=C\c1ccc(O)cc1)c1cccc2ccccc12 |  | -3.39% [at 11.4 µM]
32 | Cc1cnc(CNc2ncncc2-c2ccoc2)cn1 |  | 6.74% [at 2.29 µM]
33 | O=C(c1cnccn1)N1CCC2(CC1)CN(c1ccccn1)C2 |  | 3.85%
34 | CC(=O)O[C@]12CC[N@+]3(C)CCCC[C@@H]3[C-]1Nc1ccccc12 |  | 2.24% [at 11.4 µM]
35 | CCCCOc1ccc(C(=O)N/C(=C\c2ccc(OC)cc2)C(=O)OCc2ccco2)cc1 | 2820 nM (active) | 
36 | C[C@@]12CCC(=O)C=C1CC[C@H]1[C@@H]2[C@@H](O)C[C@]2(C)[C@@H]1CC[C@@]2(O)C(=O)COC(=O)C1CCCC1 |  | -1.4% [at 11.4 µM]
37 | Cc1ccccc1-c1cncnc1Nc1ccccc1 |  | -13.5% [at 2.29 µM]
38 | COc1cccc(C2C3(C#N)C(N)=NC(OC)(OC)C23C#N)c1 (stereo unspecified) |  | 1.33%
39 | Cc1cccc(OCC(=O)N/N=C\C=C\c2ccc3c(c2)OCO3)c1C |  | 8.15%
40 | CSCC[C@H](NC(=O)CC(C)(C)C)c1nc2ccccc2[nH]1 | 14100 nM (active) | 
41 | O=C(NN1C(=O)c2ccccc2C1=O)C1CCCCC1 |  | -28.6%
42 | Nc1nonc1-c1noc(CCCN2C(=O)c3ccccc3C2=O)n1 |  | -29.3%
43 | FC(F)(F)c1cc(-c2ccco2)nc(NCCc2ccccc2)n1 | 1410 nM (active) | 
44 | Cc1ccc(-c2ccc(=O)n(CC(=O)NCc3ccco3)n2)cc1 | 7940 nM (active) | 
45 | O=C1C2C3C=CC(C3)C2C(=O)N1/N=C/c1cn(Cc2ccccc2)c2ccccc12 (stereo unspecified) |  | -48.5%
46 | NC[C@H]1O[C@H](n2cnc3c(N)ncnc32)C[C@@H]1O |  | 11.4% [at 11.4 µM]
